Experimental data: the supplement of paper PMC3545927
This is one part of the list. The true hit rate is not given.

Target: furin, P09958
Test: furin cleavage Z-score vs untreated control; higher = more cleavage, active = 3.5 or more, inactive = 1 or less, 8 variable residues between constant flanks
Outline: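 Peptides 8 residues long, fused to a cDNA oligonucleotide, were fixed to magnetic beads by the N-terminus and exposed to purified furin. The 0.01 ml reactions contained 50 mM HEPES pH 7.5 with CaCl2 and NaCl at 1:10 enzyme:substrate and ran 7.5, 15 or 30 min. For the cleavage Z-score, log counts of sequenced released DNA were compared with furin-free reactions, lowess-adjusted and scaled by median absolute deviation.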

Chain of furin, P09958 (P09958 whole entry): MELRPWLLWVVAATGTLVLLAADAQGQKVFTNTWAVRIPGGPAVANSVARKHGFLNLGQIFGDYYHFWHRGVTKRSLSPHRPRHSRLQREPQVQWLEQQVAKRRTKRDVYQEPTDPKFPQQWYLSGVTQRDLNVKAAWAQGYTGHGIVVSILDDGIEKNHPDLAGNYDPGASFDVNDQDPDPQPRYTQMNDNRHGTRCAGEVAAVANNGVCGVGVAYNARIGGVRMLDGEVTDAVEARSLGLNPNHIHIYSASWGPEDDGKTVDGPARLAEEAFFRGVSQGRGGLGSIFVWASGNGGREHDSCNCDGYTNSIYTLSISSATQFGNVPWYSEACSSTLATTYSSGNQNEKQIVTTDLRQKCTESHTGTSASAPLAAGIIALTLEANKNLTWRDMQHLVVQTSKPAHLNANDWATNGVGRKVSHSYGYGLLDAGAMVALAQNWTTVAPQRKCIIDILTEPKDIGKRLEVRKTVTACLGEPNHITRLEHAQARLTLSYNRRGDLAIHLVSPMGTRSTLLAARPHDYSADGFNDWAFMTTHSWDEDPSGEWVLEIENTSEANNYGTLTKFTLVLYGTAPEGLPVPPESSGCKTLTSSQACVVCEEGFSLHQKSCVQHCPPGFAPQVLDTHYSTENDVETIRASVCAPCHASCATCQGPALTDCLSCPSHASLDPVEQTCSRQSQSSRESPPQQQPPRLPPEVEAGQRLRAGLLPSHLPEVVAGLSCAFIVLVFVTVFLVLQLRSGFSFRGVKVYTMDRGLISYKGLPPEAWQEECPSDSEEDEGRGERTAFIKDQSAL

Row | Sequence | furin cleavage Z-score (7.5 min) | furin cleavage Z-score (15 min) | furin cleavage Z-score (30 min)
1 | CAVVCKSMSYAGNASASA [HC91] | -0.0467 (inactive) | 0.255 (inactive) | 0.551 (inactive)
2 | CATWPCSGSWAGNASASA [HC1848] | -0.614 (inactive) | -1.25 (inactive) | -0.879 (inactive)
3 | CASLTPCTCGAGNASASA [HC720] | -1.42 (inactive) | -1.23 (inactive) | -1.24 (inactive)
4 | CALEECSQHLAGNASASA [HC1665] | 0.42 (inactive) | 0.627 (inactive) | 0.0701 (inactive)
5 | CAAKSRPVRDAGNASASA [FS-522] | 8.85 (active) | 8.99 (active) | 6.37 (active)
6 | CARKSRPVSVAGNASASA [FS-2273] | 0.443 (inactive) | -0.359 (inactive) | 1.47
7 | CARVKRGSKVAGNASASA [FS-2100] | 2.43 | 3.33 | 4.45 (active)
8 | CARSKRSWMWAGNASASA [FS-2459] | 0.863 (inactive) | 2.1 | 6.05 (active)
9 | CARVKRIFYQAGNASASA [FS-2530] | 1.69 | -1.51 (inactive) | 0.645 (inactive)
10 | CARVESENKVAGNASASA [HC1282] | 0.35 (inactive) | -0.0116 (inactive) | 1.18
11 | CARVKRGWVWAGNASASA [FS-2101] | 2.07 | 4.37 (active) | 8.77 (active)
12 | CARSKRGWVWAGNASASA [FS-2605] | 0.844 (inactive) | 3.21 | 4 (active)
13 | CARPKRGWVWAGNASASA [FS-2164] | -0.398 (inactive) | -0.529 (inactive) | 2.44
14 | CAAKSVCGPVAGNASASA [HC410] | -0.0296 (inactive) | 1.97 | -1.19 (inactive)
15 | CAVYNHLTPLAGNASASA [HC635] | -0.863 (inactive) | 0.0646 (inactive) | -0.69 (inactive)
16 | CAEEPCHRPSAGNASASA [HC2332] | 0.704 (inactive) | 0.583 (inactive) | -1.24 (inactive)
17 | CARVARLLSAAGNASASA [FS-3114] | -1.2 (inactive) | 0.294 (inactive) | -1.59 (inactive)
18 | CARVARSGRDAGNASASA [FS-3115] | 2.88 | 2.99 | 4.3 (active)
19 | CAFLKRSGRDAGNASASA [FS-1324] | 4.93 (active) | 3.96 (active) | 4.12 (active)
20 | CARVWRDSFLAGNASASA [FS-2407] | -0.29 (inactive) | 1.62 | 0.504 (inactive)
21 | CAKLKRSHELAGNASASA [FS-2868] | 0.465 (inactive) | 2.2 | 1.3
22 | CARVARSRELAGNASASA [FS-1842] | 4.74 (active) | 5.44 (active) | 7.45 (active)
23 | CATPAETTVRAGNASASA [HC926] | -0.713 (inactive) | 1.4 | -0.157 (inactive)
24 | CAGALVAFKIAGNASASA [HC1091] | -1.03 (inactive) | -0.999 (inactive) | -1.45 (inactive)
25 | CAMGSSYGFQAGNASASA [HC1464] | 0.332 (inactive) | -0.28 (inactive) | -0.392 (inactive)
26 | CASYFRKKRSAGNASASA [FS-1288] | 10.9 (active) | 10.4 (active) | 8.85 (active)
27 | CAEHFRKKRSAGNASASA [FS-1450] | 13.1 (active) | 12 (active) | 10.4 (active)
28 | CAEHVRKLRSAGNASASA [FS-990] | 9.51 (active) | 9.45 (active) | 7.69 (active)
